Bioassay records from PubChem BioAssay.
The list is not random: actives were taken first. Their share in the collection is about 6.2%.
HCMV inh – inhibitors of human cytomegalovirus | 410,000 tested, 4.5% active | HFF cells, HCMV-luciferase reporter, 72 h; hits give low values | activity change, negative = inhibition, % at 57.5 µM; in the data active = activity change below about -60%; inconclusive = no clear call, values can overlap the other calls; inactive = above about -39%
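HFF cells seeded 16 h at 37C, treated with compounds, infected with luciferase-reporter HCMV at MOI 1 PFU/cell; luciferase read at 72 h post infection, normalized to buffer-only and Salinomycin controls.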
Lassa entry inh – blocks Lassa virus binding to or entry into cells; Lassa virus pseudotype entry inhibition, cell reporter; Potency, µM (titrated, usually from 37.9 µM), actives largely listed as inhibitors; 300,000 tested, 1.2% active; AID 540256; calls by dose curve; tested in HEK293 cells; also: nearly all actives have a fitted effect of over 50% in size
FMDV inh – antivirals against foot and mouth disease virus. FMDV antiviral cell-based qHTS. Potency, µM (series often up to 57.9 µM), most hits filed as inhibitors. 410,000 tested, 1.2% active; calls by dose curve; tested in HEK293T cells; also: read-out not given here; nearly all actives have a fitted effect of over 45% in size
Marburg entry inh – inhibitors of Marburg virus binding or cell entry. 300,000 tested, 1.8% active. AID 540276. Marburg virus pseudotyped entry inhibition, cell reporter. Potency, µM (series often up to 37.8 µM), actives largely listed as inhibitors; calls by dose curve; tested in HEK293 cells
Of the large screens only hits and unclear results are named; the others gave an inactive call; ! = not active in a repeat.

COC(=O)C(C(=O)OC)C(C(=O)OC)C(C(=O)OC)C(=O)OC	HCMV inh -88, Marburg entry inh inconclusive
CCOc1ccc(CNC(=O)C2CCCN(S(=O)(=O)N(C)c3ccc(F)cc3)C2)cc1OC (stereo not drawn)	FMDV inh inconclusive (no result: Lassa entry inh)
Cc1cc(N2CCOCC2)n2ncc(-c3ccccc3)c2n1	Lassa entry inh 2.6µM, Marburg entry inh inconclusive
CCN(CC)S(=O)(=O)c1ccc(C(=O)NCCc2ccccn2)cc1	Lassa entry inh inconclusive
N=C1c2c(cc(=O)n3c2[nH]c2ccccc23)CN1CCN1CCOCC1	none
Cc1ccccc1NC1=NC(=S)N(c2ccccc2)C12CCOC(C)(C)C2 (stereo not drawn)	none
Cc1ccc(CSc2c(C)cnc3c2c(=O)n(C)c(=O)n3C)cc1	none (no result: Marburg entry inh)
O=C(CSC1=Nc2ccccc2C2=NC(Cc3ccccc3)C(=O)N12)Nc1cccc(Cl)c1 (stereo not drawn)	HCMV inh -72, Lassa entry inh inconclusive (no result: Marburg entry inh)
Cn1c(Oc2ccc(F)cc2)c(C=O)c2ccccc21	FMDV inh inconclusive, Marburg entry inh inconclusive
COc1ccc(CCNc2nc(-c3cccnc3)nc3ccccc23)cc1OC	Lassa entry inh inconclusive, Marburg entry inh 8.9µM
Cc1cc(NC(=O)C2CCCCC2)n(-c2nc3ccccc3[nH]2)n1	Lassa entry inh inconclusive
CN1C(=O)C(Cl)(Cl)C(=O)c2ccccc21	FMDV inh 28.2µM, Marburg entry inh inconclusive (no result: HCMV inh)
O=C(NCc1ccc2c(c1)OCO2)c1nc(S(=O)(=O)Cc2ccccc2)ncc1Cl	HCMV inh -103, Lassa entry inh inconclusive, FMDV inh 16µM, Marburg entry inh inconclusive
O=C1CCCC2=C1C1c3ccccc3C(=O)N1c1ccc(C(=O)c3ccccc3)cc1N2 (stereo not drawn)	HCMV inh -76.1, Lassa entry inh inconclusive, Marburg entry inh inconclusive
CCOc1ccc(S(=O)(=O)N2CCCC(C(=O)N3CCN(c4ccccc4)CC3)C2)cc1 (stereo not drawn)	Lassa entry inh inconclusive, FMDV inh 28µM, Marburg entry inh inconclusive
CN1C(=O)CC2(CC(=O)N(Cc3ccccc3)C2)C1=O (stereo not drawn)	none
COc1ccccc1OCCC(=O)O	HCMV inh -91
Cc1ccc(NC(=O)C(Cc2ccccc2)NC(=O)OCc2ccccc2)cc1C (stereo not drawn)	Lassa entry inh inconclusive, Marburg entry inh inconclusive
O=S(=O)(c1ccccc1)C(Br)S(=O)(=O)c1ccccc1	none (no result: Lassa entry inh, Marburg entry inh)
C#CCOCCOCCOCCNc1nc(N2CCN(C(=O)CCCCCCCCCCNC(=O)[C@H]([C@@H](C)CC)n3cc(CCCCN=C(N)N)nn3)CC2)nc(N2CCN(C(=O)CCCCCCCCCCNC(=O)[C@H](CCCCN)n3cc(C)nn3)CC2)n1	FMDV inh 35µM (no result: HCMV inh, Lassa entry inh, Marburg entry inh)
CCCc1cc(=O)oc2c(C)c(OCC(=O)NCCCn3ccnc3)ccc12	none
COC(=O)C1=C(C)N(Cc2cccc(C(F)(F)F)c2)C(=NCc2ccc(C(F)(F)F)cc2)NC1c1ccc(F)cc1 (stereo not drawn)	HCMV inh -101.0 (no result: Lassa entry inh, FMDV inh, Marburg entry inh)
Cc1ccc(NC(=O)Nc2ccnc(-c3cccnc3)n2)cc1	HCMV inh -87, Lassa entry inh inconclusive, Marburg entry inh inconclusive
CCCC1=Nc2cc(C(=O)NCCc3ccc(OC)cc3OC)ccc2Sc2ccccc21	HCMV inh inconclusive, Lassa entry inh inconclusive, Marburg entry inh inconclusive
C=CCSc1nc2ccccc2n1C(=O)/C=C/c1cc(OC)c(OC)c(OC)c1	HCMV inh -111, Lassa entry inh 9.2µM, FMDV inh 8.9µM, Marburg entry inh 13µM
O=C(N/N=C/c1cccc2cccnc12)c1ccccc1O	HCMV inh -102.9 (no result: Lassa entry inh, Marburg entry inh)
C/C(=N\NC(=O)c1nn(C)c(C)c1Br)c1cccc(NC(=O)c2ccc(F)cc2)c1	Marburg entry inh inconclusive
C[C@@H]1CN([C@@H](C)CO)S(=O)(=O)c2ccc(Br)cc2O[C@@H]1CN(C)C(=O)NC1CCCCC1	none (no result: Lassa entry inh, Marburg entry inh)
Cn1c(SCc2ccccc2)nnc1-c1cnccn1	HCMV inh -61, Marburg entry inh inconclusive
Cc1ccc(C(C(=O)Nc2ccc3c(c2)OCO3)N(C)C(=O)Cc2c[nH]c3ccccc23)cc1 (stereo not drawn)	Lassa entry inh inconclusive, Marburg entry inh 10µM
FC(F)(F)c1cc(C(F)(F)F)c2ccc(N3CCN(c4ccc(Cl)cc4)CC3)nc2n1	none
CCOc1ccc(S(=O)(=O)N2CCC(C(=O)N3CCN(c4ccccc4F)CC3)CC2)cc1C	Lassa entry inh 7.1µM, Marburg entry inh inconclusive
CCn1c(SCC(=O)N/N=C/c2ccc(OC)c(OC)c2)nc2ccccc21	none
O=C1CCCC2=C1C(c1ccccc1)NC(=S)N2 (stereo not drawn)	HCMV inh -103
Cc1ccccc1Nc1c(-c2cccnc2)nc2cccc(C)n12	HCMV inh -62!, FMDV inh inconclusive
CN1NC(=O)CC1c1ccccc1 (stereo not drawn)	none
Cc1ccc2[nH]c(=O)c(Cc3ccccc3)c(O)c2c1	none
Cn1cnnc1SCC(=O)Nc1ccccc1F	none
CCC1(CC)C(=O)NC(=O)NC1=NCCc1ccc(O)cc1	HCMV inh -68
COc1ccc(NC(=O)CSc2nnc3ccc(-c4ccncc4)nn23)cc1	HCMV inh -71
Ic1ccccc1CN[C@@H]1C2CCN(CC2)[C@H]1C(c1ccccc1)c1ccccc1	Marburg entry inh 4.6µM (no result: HCMV inh, Lassa entry inh, FMDV inh)
O=S(=O)(c1cnccc1N1CCN(CCO)CC1)N1CCCC1	FMDV inh inconclusive (no result: Lassa entry inh, Marburg entry inh)
COc1ccccc1CNC(=O)COC(=O)C1=COCCO1	none
CCOC(=O)N1CCN(C(=O)c2ccccc2NC(=O)COc2ccccc2)CC1	HCMV inh -60, FMDV inh inconclusive
O=C(CNCc1ccc(Cl)cc1)Nc1ccc(C(=O)N2CCCCCC2)cc1	none
Cn1c(=O)n(CCc2ccccc2)c(=O)c2c1ncn2Cc1ccccc1	Lassa entry inh inconclusive, Marburg entry inh inconclusive
COCCCN(C(=S)Nc1cc(C)cc(C)c1)C(C)c1ccncc1 (stereo not drawn)	Marburg entry inh inconclusive
Cc1nc2c(-c3ccccc3)c(C)[nH]n2c(=O)c1Cc1ccc(C(C)C)cc1	Lassa entry inh inconclusive, FMDV inh inconclusive, Marburg entry inh inconclusive
Cc1[nH]n(-c2ccccc2)c(=O)c1/C=N/NC(=O)c1ccccc1F	HCMV inh -93.5 (no result: Lassa entry inh, Marburg entry inh)
O=C(Nc1nc(-c2ccc(S(=O)(=O)N3CCCC3)cc2)cs1)c1cccs1	HCMV inh -87.0, Lassa entry inh inconclusive, FMDV inh inconclusive, Marburg entry inh inconclusive
S=c1nc(-c2ccc(Br)cc2)[nH]c2ccccc12	none (no result: Lassa entry inh, Marburg entry inh)
CN(CC(=O)Nc1cccc(F)c1)C(=O)c1cc(S(=O)(=O)N2CCN(c3ccccc3)CC2)ccc1Cl	FMDV inh inconclusive (no result: Lassa entry inh, Marburg entry inh)
